Screening results (PubChem BioAssay)
SRC1 TRFRET art = counter-screen for PPARgamma SRC-1 recruitment agonists: TR-FRET artefact; 99,000 compounds, 0.34% hits; TR-FRET detection artefact counter-screen, emission ratio; active compounds read high; TR-FRET ratio at 8 µM; in the data active = TR-FRET ratio above about 2300
PPARg SRC-1 ag = PPARgamma-driven SRC-1 recruitment agonism; P37231; PPARgamma-SRC-1 coactivator recruitment biochemical assay; activation, % at 8 µM; 200,000 compounds, 0.41% hits; AID 631; in the data active = activation above about 19%
PPARg SRC2 recr = promotes SRC-2 coactivator recruitment by human PPARgamma; P37231; PPARgamma LBD-SRC-2 recruitment, biochemical; activation, % at 8 µM; 200,000 compounds, 0.34% hits; in the data active = activation above about 22%
PPARg SRC3 recr = agonists of human PPARgamma SRC-3 coactivator recruitment. P37231. biochemical PPARgamma/SRC-3 coactivator recruitment assay. AID 731. activation, % at 8 µM. 200,000 compounds, 0.26% hits; in the data active = activation above about 23%
SRC3 TRFRET art = counter-screen for PPARgamma SRC-3 recruitment agonists: TR-FRET artefact. PPARgamma/SRC-3 format; active compounds read high. TR-FRET ratio at 8 µM. 99,000 compounds, 0.39% hits. AID 1048
TR-FRET SRC-2 ct = TR-FRET artefact, counter-screen to PPARgamma/SRC-2 agonist assay; active compounds read high; TR-FRET ratio at 8 µM; 200,000 compounds, 0.4% hits; AID 1049
PPARg SRC2 conf = confirmation of agonists of SRC-2 recruitment by human PPARgamma | biochemical SRC-2 recruitment by PPARgamma | shares compounds with PPARg SRC3 recr | AID 1297 | 790 compounds, 52% hits | activation, % at 8 µM; in the data active = activation above about 22%
PPARg SRC1 conf = confirmation of agonists of SRC-1 recruitment by human PPARgamma; shares compounds with PPARg SRC3 recr; PPARgamma–SRC-1 coactivator recruitment biochemical assay; activation, % at 8 µM; 790 compounds, 43% hits; AID 1300; in the data active = activation above about 20%
PPARg SRC3 ag = human PPARgamma SRC-3 recruitment agonism, confirmation; shares compounds with PPARg SRC3 recr; biochemical PPARgamma-SRC-3 coactivator recruitment, agonist mode; activation, % at 8 µM; 790 compounds, 29% hits; AID 1301; in the data active = activation above about 24%
Target sequence (P37231 whole entry, looked up): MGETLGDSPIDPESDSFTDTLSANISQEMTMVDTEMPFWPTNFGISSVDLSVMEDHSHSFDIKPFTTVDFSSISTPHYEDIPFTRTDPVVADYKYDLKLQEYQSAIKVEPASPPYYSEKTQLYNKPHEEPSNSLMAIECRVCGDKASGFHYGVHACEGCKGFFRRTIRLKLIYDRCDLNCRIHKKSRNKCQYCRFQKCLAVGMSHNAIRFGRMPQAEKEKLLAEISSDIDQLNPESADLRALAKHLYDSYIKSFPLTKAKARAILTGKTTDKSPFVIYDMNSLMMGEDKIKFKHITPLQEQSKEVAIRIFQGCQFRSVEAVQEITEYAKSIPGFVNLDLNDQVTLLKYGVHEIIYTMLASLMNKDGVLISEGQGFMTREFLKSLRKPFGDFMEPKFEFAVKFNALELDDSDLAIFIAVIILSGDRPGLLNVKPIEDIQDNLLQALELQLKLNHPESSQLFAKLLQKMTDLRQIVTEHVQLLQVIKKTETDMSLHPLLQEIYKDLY
Target sequence (Q9Y6Q9 whole entry, looked up): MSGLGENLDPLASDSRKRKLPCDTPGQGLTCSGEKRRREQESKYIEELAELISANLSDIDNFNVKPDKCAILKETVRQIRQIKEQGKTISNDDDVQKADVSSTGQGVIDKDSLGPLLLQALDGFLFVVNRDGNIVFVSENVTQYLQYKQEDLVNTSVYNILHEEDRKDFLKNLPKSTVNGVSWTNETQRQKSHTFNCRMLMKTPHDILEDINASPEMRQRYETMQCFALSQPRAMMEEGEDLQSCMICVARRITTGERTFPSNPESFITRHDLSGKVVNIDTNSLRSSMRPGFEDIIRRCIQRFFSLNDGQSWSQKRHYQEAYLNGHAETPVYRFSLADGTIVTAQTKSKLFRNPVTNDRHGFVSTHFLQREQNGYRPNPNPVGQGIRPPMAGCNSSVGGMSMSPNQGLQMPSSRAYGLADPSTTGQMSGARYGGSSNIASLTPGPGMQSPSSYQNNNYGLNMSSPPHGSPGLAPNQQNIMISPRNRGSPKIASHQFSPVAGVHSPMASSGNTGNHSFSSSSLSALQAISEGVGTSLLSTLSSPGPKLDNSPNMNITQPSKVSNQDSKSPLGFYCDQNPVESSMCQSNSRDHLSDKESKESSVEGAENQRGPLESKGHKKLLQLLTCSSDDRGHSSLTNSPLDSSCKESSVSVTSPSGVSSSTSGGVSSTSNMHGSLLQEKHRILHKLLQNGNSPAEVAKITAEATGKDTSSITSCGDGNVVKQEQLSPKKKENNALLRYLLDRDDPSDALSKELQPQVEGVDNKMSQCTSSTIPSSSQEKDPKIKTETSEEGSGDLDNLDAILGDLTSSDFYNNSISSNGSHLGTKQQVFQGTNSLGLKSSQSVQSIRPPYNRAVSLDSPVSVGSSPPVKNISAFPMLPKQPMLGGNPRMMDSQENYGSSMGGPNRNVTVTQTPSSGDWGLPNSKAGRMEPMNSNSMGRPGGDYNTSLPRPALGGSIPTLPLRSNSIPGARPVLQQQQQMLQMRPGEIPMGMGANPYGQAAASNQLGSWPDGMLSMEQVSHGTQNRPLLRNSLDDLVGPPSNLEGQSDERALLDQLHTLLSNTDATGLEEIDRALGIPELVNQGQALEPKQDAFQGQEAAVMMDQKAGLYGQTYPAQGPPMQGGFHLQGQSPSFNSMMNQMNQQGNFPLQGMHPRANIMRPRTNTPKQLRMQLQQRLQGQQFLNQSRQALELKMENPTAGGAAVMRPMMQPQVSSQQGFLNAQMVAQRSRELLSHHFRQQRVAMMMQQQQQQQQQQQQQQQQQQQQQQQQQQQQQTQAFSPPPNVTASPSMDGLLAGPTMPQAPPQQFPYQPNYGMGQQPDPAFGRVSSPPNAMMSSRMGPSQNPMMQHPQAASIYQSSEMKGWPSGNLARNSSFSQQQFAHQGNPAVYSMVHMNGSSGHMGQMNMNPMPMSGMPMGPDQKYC
A number is an active result. Shown are actives, neighbours in structure and some others; about 0.9% of the full set was active somewhere. Rule as the data show it, unless noted: active = TR-FRET ratio above about 2000; inactive = the rest.

For CCNS(=O)(=O)c1ccc(NC(=S)NCC2CCCO2)cc1 (configuration not stated) the results were SRC1 TRFRET art inactive, PPARg SRC-1 ag inactive, PPARg SRC2 recr inactive, PPARg SRC3 recr inactive, SRC3 TRFRET art inactive and TR-FRET SRC-2 ct inactive.
For CC(=O)c1sc(Nc2ccccn2)nc1C the results were PPARg SRC-1 ag 53, PPARg SRC2 recr 48, PPARg SRC3 recr 74, TR-FRET SRC-2 ct 2724, PPARg SRC2 conf 38, PPARg SRC1 conf 25 and PPARg SRC3 ag 26.
O=C(CCCn1c(=S)[nH]c2cc3c(cc2c1=O)OCO3)N1CCN(c2ccccc2F)CC1 was read as PPARg SRC-1 ag inactive, PPARg SRC2 recr inactive, PPARg SRC3 recr inactive and TR-FRET SRC-2 ct inactive.
Screening CCOC(=O)c1sc(NC(=O)COC(=O)Cn2cnc3ccccc32)c(C(=O)OCC)c1C returned SRC1 TRFRET art inactive, PPARg SRC-1 ag inactive, PPARg SRC2 recr inactive, PPARg SRC3 recr inactive, SRC3 TRFRET art inactive and TR-FRET SRC-2 ct inactive.
`O=c1[nH]c2ccc(Cl)cc2c(-c2ccccc2)c1SC(=S)N1CCCCC1` gave PPARg SRC-1 ag inactive, PPARg SRC2 recr 23, PPARg SRC3 recr inactive, TR-FRET SRC-2 ct inactive, PPARg SRC2 conf inactive, PPARg SRC1 conf inactive and PPARg SRC3 ag inactive.
Screening CC1(C)Cc2ccccc2-c2nnc(SCC(=O)N3CCc4ccccc43)n21 returned PPARg SRC-1 ag 24, PPARg SRC2 recr inactive, PPARg SRC3 recr inactive, TR-FRET SRC-2 ct inactive, PPARg SRC2 conf inactive, PPARg SRC1 conf inactive and PPARg SRC3 ag inactive.
Screening O=C(Cn1ncc(Cl)c(Cl)c1=O)N1CCN(S(=O)(=O)c2ccc3ccccc3c2)CC1 returned SRC1 TRFRET art inactive, PPARg SRC-1 ag inactive, PPARg SRC2 recr inactive, PPARg SRC3 recr inactive, SRC3 TRFRET art inactive and TR-FRET SRC-2 ct inactive.
O=C(c1cc(-c2cccs2)nc2ccccc12)N1CCN(c2ccccc2)CC1 was read as SRC1 TRFRET art inactive, PPARg SRC-1 ag inactive, PPARg SRC2 recr inactive, PPARg SRC3 recr inactive, SRC3 TRFRET art inactive and TR-FRET SRC-2 ct inactive.
Screening CCCOc1ccc(C2C(C(=O)c3ccco3)=C(O)C(=O)N2CCCn2ccnc2)cc1 (configuration not stated) returned PPARg SRC-1 ag 19, PPARg SRC2 recr inactive, PPARg SRC3 recr inactive, TR-FRET SRC-2 ct inactive, PPARg SRC2 conf inactive, PPARg SRC1 conf inactive and PPARg SRC3 ag inactive.
Screening CN1/C(=C\C(=O)c2ccco2)C(C)(C)c2ccccc21 returned PPARg SRC-1 ag inactive, PPARg SRC2 recr inactive, PPARg SRC3 recr 26, TR-FRET SRC-2 ct inactive, PPARg SRC2 conf inactive, PPARg SRC1 conf inactive and PPARg SRC3 ag inactive.
COc1ccc(NC(=O)CSc2c3c(nc4ccccc24)CCCC3)c(OC)c1 was read as SRC1 TRFRET art inactive, PPARg SRC-1 ag 26, PPARg SRC2 recr 27, PPARg SRC3 recr inactive, SRC3 TRFRET art inactive, TR-FRET SRC-2 ct 1985, PPARg SRC2 conf 26, PPARg SRC1 conf inactive and PPARg SRC3 ag inactive.
Cc1cccc2cc(CN(Cc3ccc(F)cc3)Cc3nnnn3C3CCCC3)c(=O)[nH]c12 was read as PPARg SRC-1 ag inactive, PPARg SRC2 recr 112, PPARg SRC3 recr 62, TR-FRET SRC-2 ct 4917, PPARg SRC2 conf inactive, PPARg SRC1 conf inactive and PPARg SRC3 ag inactive.
For O=C(Nc1ccccc1)c1ccc(-c2ccccc2)s1 the results were SRC1 TRFRET art 2787, PPARg SRC-1 ag 39, PPARg SRC2 recr 39, PPARg SRC3 recr inactive, SRC3 TRFRET art 2060, TR-FRET SRC-2 ct 2178, PPARg SRC2 conf 44, PPARg SRC1 conf 35 and PPARg SRC3 ag 26.
For CCOc1ccc(C(Nc2ccc(C)cc2)P2(=O)OCCC(C)O2)cc1 (configuration not stated) the results were PPARg SRC-1 ag inactive, PPARg SRC2 recr inactive, PPARg SRC3 recr inactive and TR-FRET SRC-2 ct inactive.
Screening Cc1ccc(-c2csc(NC(=O)c3cccc(S(=O)(=O)N4CCN(C)CC4)c3)n2)cc1 returned SRC1 TRFRET art inactive, PPARg SRC-1 ag inactive, PPARg SRC2 recr inactive, PPARg SRC3 recr inactive, SRC3 TRFRET art inactive and TR-FRET SRC-2 ct inactive.
